Screening results as filed in PubChem BioAssay.
HCV inh = blocks hepatitis C virus. Huh7.5.1 HCVcc-Cre infection, luciferase reporter, 44 h. Potency, µM (series often up to 41.8 µM), for the others: top-dose activity change, negative = inhibition, actives largely listed as inhibitors. 340,000 compounds, 3.4% hits. AID 651820; also: % is scaled to controls: 0 for no effect and ±100 for the full control effect
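After 44 h co-culture of compound, cells and HCVcc-Cre (~0.5 moi), substrate is added for 15 min at room temperature and luciferase measured over 15 sec. Cells were seeded at 1,000/well and pre-cultured 4 h.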
Pf growth 96h = inhibits malaria parasite growth, 96 h; Potency, µM (top dose mostly 28.7 µM), for the others: at the top dose activity change, negative = inhibition, actives largely listed as inhibitors; P. falciparum luciferase reporter growth, 96 h; 320,000 compounds, 6.9% hits; also: % is scaled to controls: 0 for no effect and ±100 for the full control effect
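Delayed-death screen, second-generation endpoint: infected erythrocytes, 2% hematocrit, 0.05% parasitemia final; 96 hours at 37 C, 5% CO2; luciferase detection reagent; luminescence decrease equals reduced growth.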
Vaccinia Venus = inhibitors of vaccinia virus (Venus reporter); Vaccinia virus Venus reporter expression, fluorescence; Potency, µM (highest dose often 36.5 µM), inactives show top-dose activity change, negative = inhibition, usual class: inhibitors; 330,000 compounds, 0.46% hits; AID 720580; calls by dose curve; tested in A549 cells; also: % is scaled to controls: 0 for no effect and ±100 for the full control effect; nearly all actives have a fitted effect of over 30% in size
Vaccinia mCherry = vaccinia inhibition (mCherry reporter); Vaccinia virus mCherry reporter infection, fluorescence; Potency, µM (highest dose often 36.5 µM), for the others: at the top dose activity change, negative = inhibition, usual class: inhibitors; 310,000 compounds, 0.63% hits; AID 720579; calls by dose curve; tested in A549 cells; also: % is scaled to controls: 0 for no effect and ±100 for the full control effect; nearly all actives have a fitted effect of over 35% in size
Pf growth 48h = P. falciparum growth inhibition at 48 hours (one generation); Potency, µM (series often up to 28.7 µM), inactives show top-dose activity change, negative = inhibition, hits mostly inhibitors; P. falciparum luciferase growth in erythrocytes, 48 h; 310,000 compounds, 5.9% hits; AID 504832; also: % is scaled to controls: 0 for no effect and ±100 for the full control effect
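Here the parasites carry a stable luciferase gene and grow inside erythrocytes in Albumax-based RPMI medium with compound for one erythrocytic cycle. Activity is scored as loss of luminescent signal.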
NS1 function inh = inhibitors of influenza NS1 protein function; 270,000 compounds, 0.4% hits; Potency, µM (top dose mostly 46.1 µM), for inactives: at the highest dose activity, positive = more growth; AID 2326; calls by dose curve; also: actives are rising curves; nearly all actives have a fitted effect of over 50% in size
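Read-out: OD600 growth recovery of NS1-expressing budding yeast. Cells grown overnight at 30C in -URA glucose medium, washed, resuspended and diluted 1:100 in 2% galactose assay medium, pH 6.0. Same strain lacking NS1 served as positive control.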
Active calls of the source: *; [ ] = dose if it differs, or a comment. Most compounds without a hit are left out; they make up all but 11% or so of the library. Unless noted, calls follow the shape of the dose curve; as a rule, active = well fitted inhibition curve with a large enough effect; inconclusive = small, poorly fitted or top-dose-only effect, or another doubt; inactive = no such curve, though single readings can be large or run the other way. Potency is read from the fitted curve at half-maximal effect.

`COC(=O)c1ccc(C(=O)OC)c(NC(=S)N2CCCC(CO)C2)c1` (configuration not stated) gave HCV inh -4%, Pf growth 96h inconclusive, Vaccinia Venus -3%, Vaccinia mCherry inactive and Pf growth 48h 5%[5.75 µM].
`Cc1cn(-c2cc(C(=O)Nc3ccc(C)c(NC(=O)C(=O)c4c[nH]c5ccccc45)c3)cc(C(F)(F)F)c2)cn1` gave HCV inh inconclusive, Pf growth 96h inconclusive, Vaccinia Venus inconclusive, Vaccinia mCherry -14%, Pf growth 48h 1µM* and NS1 function inh -4%.
N/N=C(\c1ccccc1)c1cc(Br)ccc1N was read as HCV inh 23%, Pf growth 96h inconclusive, Vaccinia Venus -14%, Vaccinia mCherry 0%, Pf growth 48h inconclusive and NS1 function inh -20%.
Screening CSCC[C@H](NC(=O)[C@@H]1CSC2c3ccccc3C(=O)N21)C(=O)NCc1ccco1 (some centres not stated) returned HCV inh 14%, Pf growth 96h inconclusive, Pf growth 48h inconclusive and NS1 function inh 8%.
For CC1CCN(S(=O)(=O)c2ccc3c(c2)N(CC(=O)NCCCOC(C)C)C(=O)CS3)CC1 the results were HCV inh 8%, Pf growth 96h inconclusive, Pf growth 48h inconclusive and NS1 function inh -30%.
`Cc1cc(NCc2ccco2)nc2cc(O)ccc12` gave HCV inh 9%, Pf growth 96h 5.2µM*, Vaccinia Venus -8%, Vaccinia mCherry inactive, Pf growth 48h 3.3µM* and NS1 function inh -4%.
For CCc1cc2cc(C(=O)N3CCN(c4ccccc4)CC3)sc2s1 the results were HCV inh -4%, Pf growth 96h -27%, Vaccinia Venus inconclusive and NS1 function inh 0%.
`c1ccc(CCCN2CCN(CCOC(c3ccccc3)c3ccccc3)CC2)cc1` gave HCV inh 7.9µM*, Vaccinia Venus inconclusive, Vaccinia mCherry inconclusive and NS1 function inh -34%.
Screening N#C/C(=C/c1cccs1)c1ccccn1 returned HCV inh inconclusive, Pf growth 96h 75%, Pf growth 48h 98% and NS1 function inh -4%.
For CCC(C)NC(=O)C1CCN(S(=O)(=O)c2ccc3c(c2)CC(C)N3C(C)=O)CC1 (configuration not stated) the results were HCV inh -7%, Pf growth 96h 18%, Vaccinia Venus -17%, Vaccinia mCherry inactive, Pf growth 48h -23% and NS1 function inh -3%.
Screening CC(C)(C)NC(=O)C1N(c2cccnc2)C(=O)C2C(C(=O)Nc3ccccc3)C3(C)C=CC21O3 (configuration not stated) returned HCV inh inconclusive, Pf growth 96h inconclusive, Pf growth 48h 4% and NS1 function inh -7%.
For CCOc1ccccc1N(CC(=O)Nc1ccc2c(c1)OCCO2)S(C)(=O)=O the results were HCV inh 6%, Pf growth 96h 4.1µM*, Vaccinia Venus -13%, Vaccinia mCherry -11%, Pf growth 48h -8% and NS1 function inh 2%.
For COc1ccc(-c2noc(C3CCCN(C(=O)c4ccccc4OC)C3)n2)cc1 (configuration not stated) the results were HCV inh inconclusive, Pf growth 96h inconclusive, Vaccinia Venus -23%, Vaccinia mCherry inactive, Pf growth 48h -13% and NS1 function inh 4%.
For Cc1ccc(Cn2c(SCC(=O)NCc3ccccc3)nc3ccsc3c2=O)cc1 the results were Vaccinia Venus -8% and Vaccinia mCherry 0%.
Screening Cc1nn(C)c(C)c1CN(Cc1nc(CCC(C)C)no1)C(C)C returned HCV inh 1µM*, Pf growth 96h 39%, Vaccinia Venus -13%, Vaccinia mCherry -12%, Pf growth 48h inconclusive and NS1 function inh -3%.
COC(=O)[C@@]1(Cc2ccc(F)cc2)[C@@H]2[C@@H](CC(=O)[C@H]2CC(=O)C(=O)N(C)C)CN1C(=O)c1ccccc1 was read as HCV inh 0%[8.37 µM], Pf growth 96h 9.3µM*, Vaccinia Venus 6%, Vaccinia mCherry inconclusive, Pf growth 48h -23% and NS1 function inh -28%.
`CCOC(=O)c1ccc(NC(=O)COc2ccc(CNCCO)cc2OCC)cc1` gave HCV inh 8.9µM*, Pf growth 96h inconclusive, Vaccinia Venus -9%, Vaccinia mCherry -14%, Pf growth 48h inconclusive and NS1 function inh 0%.
Screening COc1cc(C(=S)N2CCOCC2)cc(OC)c1OS(=O)(=O)c1ccc(NC(C)=O)cc1 returned HCV inh -20%, Pf growth 96h 13µM*, Pf growth 48h 0% and NS1 function inh -9%.
`O=C(NCC1CCCO1)c1ccc2c(=O)n(Cc3ccc(Cl)cc3)c(=S)[nH]c2c1` (configuration not stated) gave HCV inh 10%, Pf growth 96h inconclusive, Vaccinia Venus 0%, Vaccinia mCherry inactive and Pf growth 48h -20%.
Screening COc1ccc(OC)c(/C=C2\SC(=S)N(Cc3cccnc3)C2=O)c1 returned HCV inh -22%, Pf growth 96h 9.3µM*, Vaccinia Venus -1%, Vaccinia mCherry inactive, Pf growth 48h -15% and NS1 function inh 9%.
COc1ccc(CC(NC(C)=O)C(=O)NC2CCN(S(=O)(=O)c3ccc(NC(C)=O)cc3)CC2)cc1 (configuration not stated) was read as HCV inh -7%, Pf growth 96h inconclusive, Vaccinia Venus -17%, Vaccinia mCherry -16%, Pf growth 48h -25% and NS1 function inh -4%.
For Cc1ccc(-n2c(Cc3cccn3C)nnc2SCC(=O)NC2CCCCC2)cc1 the results were HCV inh 8%, Pf growth 96h 19%, Pf growth 48h inconclusive and NS1 function inh -5%.
`CNc1nc(-c2ccccn2)nnc1-c1ccccc1` gave HCV inh inconclusive, Pf growth 96h inconclusive, Vaccinia Venus inconclusive, Vaccinia mCherry inconclusive and NS1 function inh -44%.
For Cc1ccc(C(=O)/C=C/c2ccc3c(c2)OCCO3)c(O)c1 the results were HCV inh 1%, Pf growth 96h 201%, Vaccinia Venus -23%, Vaccinia mCherry 7%, Pf growth 48h 231% and NS1 function inh -4%.
CCN1CCN(c2nc3ccccc3nc2C(C#N)C(=O)OCc2ccccc2)CC1 (configuration not stated) was read as HCV inh -30%, Pf growth 96h inconclusive, Pf growth 48h 12µM* and NS1 function inh -9%.
C#CCOCCOCCOCCNc1nc(N2CCN(C(=O)Cn3cc(CCO)nn3)CC2)nc(N2CCN(C(=O)[C@H](CCCCN)n3cc(CC(C)O)nn3)CC2)n1 (some centres not stated) was read as HCV inh -9%[8.37 µM], Vaccinia Venus 5% and Vaccinia mCherry -1%.
Screening CC(C)CCNc1nc2c(c(=O)n(Cc3cccc(F)c3)c(=O)n2C)n1C returned HCV inh inconclusive, Pf growth 96h 12µM*, Pf growth 48h inconclusive and NS1 function inh -60%.
`CC(C)COc1cccc(C(=O)Nc2ccc(CN3CCOCC3)cc2)c1` gave HCV inh 3.2µM*, Pf growth 96h 8.3µM*, Vaccinia Venus inconclusive, Vaccinia mCherry -12%, Pf growth 48h -28%[0.00184 µM] and NS1 function inh 3%.
